Unmarked numbers belong to inactive results. Records with an inconclusive call do not appear. Entries that show only a call come without a potency. Calls of active or inactive are those of the source. Unless noted, the call rests on the fitted dose curve; in most records, active means well fitted curve in the direction sought with a large enough effect; inconclusive means small, poorly fitted or top-dose-only effect, or another doubt; inactive means no such curve, though single readings can be large; an effect the other way counts as inactive or inconclusive.
How the values were obtained:
[1] = target: Arylsulfatase A (Homo sapiens) (UniProt P15289); test: qHTS screen for enhancers of Arylsulfatase A (ASA1): LOPAC Validation Assay (AID 720538); conditions: outcome: dose series up to 57.5 µM
Arylsulfatase A (Homo sapiens), sequence (P15289 whole entry, looked up): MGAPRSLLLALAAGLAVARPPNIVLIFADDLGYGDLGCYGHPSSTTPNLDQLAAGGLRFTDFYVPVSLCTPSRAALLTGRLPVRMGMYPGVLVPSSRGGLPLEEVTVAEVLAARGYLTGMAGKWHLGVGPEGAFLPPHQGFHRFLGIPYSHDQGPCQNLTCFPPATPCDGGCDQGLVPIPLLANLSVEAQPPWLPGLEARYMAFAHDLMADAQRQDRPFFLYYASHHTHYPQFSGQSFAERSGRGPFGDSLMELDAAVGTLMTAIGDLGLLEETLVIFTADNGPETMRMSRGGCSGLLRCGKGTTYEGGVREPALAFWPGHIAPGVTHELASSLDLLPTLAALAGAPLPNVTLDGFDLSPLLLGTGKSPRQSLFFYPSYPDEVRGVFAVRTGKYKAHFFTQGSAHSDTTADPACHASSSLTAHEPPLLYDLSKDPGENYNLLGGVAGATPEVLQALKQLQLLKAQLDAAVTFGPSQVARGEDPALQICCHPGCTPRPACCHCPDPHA
Summary of the method: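 MLD patient fibroblasts (SV40, ASA-I179S), 1536-well; adhere 6 hrs; cpd 48h, 37 degree C, 5% CO2; pNCS 0.5mM final in lysis buffer, 14h RT; stop 1N NaOH final; fluor. Ex525/Em598.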

[2] = qHTS for compounds that reverse cellular toxicity of Amyloid beta (A-beta) peptide in yeast: LOPAC Validation Assay (AID 720559)
Summary of the method: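 Medium dispensed, compounds pinned, A-beta yeast suspension added; plates held at 30 C for 48 hr; absorbance measured at 600 nm to gauge growth; values scaled between DMSO and FeCl3/clioquinol (equimolar) controls.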

[3] = qHTS for Activators of Parkin Expression: LOPAC Validation Assay (NLuc Reporter) (AID 720572)
Summary of the method: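 Neuronal cells with a Parkin promoter-driven FLuc/NLuc coincidence reporter were treated 24 h at 37 C in 7-point dose response (LOPAC). NLuc luminescence read after FLuc; signals normalized to DMSO and positive control (100%).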

[4] = qHTS for Activators of Parkin Expression: LOPAC Validation Assay (FLuc Reporter) (AID 720573)
Summary of the method: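 Cells seeded, 24 h; compounds pinned, 7-pt dose response; 24 h at 37 C/5% CO2; volume reduced; FLuc reagent 10 min RT; luminescence read. Normalization: DMSO = 0, positive control = 100%.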

[5] = target: T1, Hexokinase-4 (Homo sapiens) + Glucokinase regulatory protein (Homo sapiens) (UniProt P35557+Q14397); test: qHTS assay for inhibitors of recombinant human GCK-GKRP interaction: Diaphorase-coupled assay (AID 743205)
T1 sequence (P35557 whole entry, looked up): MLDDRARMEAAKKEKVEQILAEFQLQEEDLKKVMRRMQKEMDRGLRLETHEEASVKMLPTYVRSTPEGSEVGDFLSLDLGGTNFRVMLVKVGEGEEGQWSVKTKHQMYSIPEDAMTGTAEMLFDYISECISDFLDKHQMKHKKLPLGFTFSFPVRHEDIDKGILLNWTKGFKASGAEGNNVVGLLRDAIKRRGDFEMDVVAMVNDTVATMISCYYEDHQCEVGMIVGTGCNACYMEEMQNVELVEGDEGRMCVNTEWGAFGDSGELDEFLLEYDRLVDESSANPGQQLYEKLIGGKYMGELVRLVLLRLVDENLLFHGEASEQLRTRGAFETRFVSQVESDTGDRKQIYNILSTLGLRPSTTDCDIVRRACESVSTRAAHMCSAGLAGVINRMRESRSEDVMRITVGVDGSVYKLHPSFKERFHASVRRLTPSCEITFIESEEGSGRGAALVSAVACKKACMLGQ
T1 sequence (Q14397 whole entry, looked up): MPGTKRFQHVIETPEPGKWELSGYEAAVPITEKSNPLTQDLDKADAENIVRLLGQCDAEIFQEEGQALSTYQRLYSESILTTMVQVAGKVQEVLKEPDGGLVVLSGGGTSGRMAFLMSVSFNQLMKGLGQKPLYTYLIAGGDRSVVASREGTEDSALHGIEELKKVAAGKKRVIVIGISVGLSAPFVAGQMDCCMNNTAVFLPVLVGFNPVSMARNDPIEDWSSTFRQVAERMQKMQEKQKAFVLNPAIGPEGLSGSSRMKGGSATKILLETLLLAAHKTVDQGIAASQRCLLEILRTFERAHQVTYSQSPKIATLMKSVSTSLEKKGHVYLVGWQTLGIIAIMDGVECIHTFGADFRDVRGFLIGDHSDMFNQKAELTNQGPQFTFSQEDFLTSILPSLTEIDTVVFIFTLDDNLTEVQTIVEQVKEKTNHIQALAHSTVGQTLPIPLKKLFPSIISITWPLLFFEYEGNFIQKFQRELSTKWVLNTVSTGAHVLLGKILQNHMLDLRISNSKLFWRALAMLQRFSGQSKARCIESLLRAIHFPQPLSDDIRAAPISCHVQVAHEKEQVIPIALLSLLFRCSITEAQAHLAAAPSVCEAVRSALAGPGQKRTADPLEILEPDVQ
Summary of the method: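 25 mM Hepes pH 7.6, 5 mM glucose, 0.4 mM ATP, 4 U/ml G6PDH; 10 nM each GST-GCK/FLAG-GKRP. Kinetic fluorescence read, 1/min × 30 min. Normalized: DMSO ± enzyme = max/min.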

[6] = target: T1, Hexokinase-4 (Homo sapiens) + Glucokinase regulatory protein (Homo sapiens); test: qHTS assay for inhibitors of recombinant human GCK-GKRP interaction: ADP-Glo assay (AID 743206)
Summary of the method: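 GST-GCK and FLAG-GKRP (15 nM each in the dispensed mix, with 2 uM S6P) react with 0.4 mM ATP and 5 mM glucose (final) in Hepes pH 7.6 for 60 min at room temperature. ADP is measured by ADP-Glo luminescence.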

[7] = qHTS for small molecule inhibitors of Yes1 kinase: Counter Assay (AID 686950);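 further: no kinase present so only ADP-Glo detection of a fixed ADP amount is tested; luminescence from ADP-Glo reporting ADP in a fixed ATP and ADP mixture; series mostly up to about 77 µM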
Summary of the method: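 Enzyme-free detection counter-screen: compounds preincubated 20 min in buffer, then 0.08 mM ATP plus 0.02 mM ADP added for 60 min at room temperature; ADP-Glo luminescence. Buffer 50 mM Tris pH 7.5, 10 mM MgCl2, 150 mM NaCl; normalized to ATP+ADP and ATP-only controls.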

[8] = target: Tyrosine-protein kinase Yes (Homo sapiens) (UniProt P07947); test: qHTS for small molecule inhibitors of Yes1 kinase: Primary Screen (AID 686947); further: potency means the concentration at half of the fitted maximal effect; nearly all actives have a fitted effect of over 60% in size
Tyrosine-protein kinase Yes (Homo sapiens), sequence (P07947 whole entry, looked up): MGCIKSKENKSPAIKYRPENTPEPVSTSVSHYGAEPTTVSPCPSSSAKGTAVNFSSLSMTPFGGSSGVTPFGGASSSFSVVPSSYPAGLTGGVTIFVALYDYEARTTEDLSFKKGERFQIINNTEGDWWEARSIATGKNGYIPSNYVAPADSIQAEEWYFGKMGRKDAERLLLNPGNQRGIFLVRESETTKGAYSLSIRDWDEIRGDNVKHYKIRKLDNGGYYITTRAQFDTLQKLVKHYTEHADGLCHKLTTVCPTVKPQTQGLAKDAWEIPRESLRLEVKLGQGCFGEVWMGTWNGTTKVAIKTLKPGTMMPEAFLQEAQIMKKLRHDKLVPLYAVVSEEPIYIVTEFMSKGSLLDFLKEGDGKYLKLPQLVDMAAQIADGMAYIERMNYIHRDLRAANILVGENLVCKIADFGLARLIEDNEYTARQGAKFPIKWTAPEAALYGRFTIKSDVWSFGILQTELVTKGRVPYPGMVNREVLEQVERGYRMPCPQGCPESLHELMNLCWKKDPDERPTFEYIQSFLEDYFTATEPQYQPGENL
Summary of the method: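 Yes1 (4 nM) preincubated 20 min with compound, then 60 min room-temperature reaction with 0.1 mM ATP and 0.3 mg/mL poly(E4Y) in pH 7.5 Tris, 10 mM MgCl2. ADP measured by ADP-Glo luminescence, normalised to enzyme/no-enzyme controls.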

[9] = qHTS assay for small molecule agonists of the antioxidant response element (ARE) signaling pathway measured by Nrf2-dependant transcriptional activity (AID 720636; active means well fitted curve in the direction sought with a large enough effect in the repeat runs; an effect the other way counts as inactive or inconclusive;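 further: HepG2 cells with an ARE-driven luciferase reporter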)
Summary of the method: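 Attachment 6 hr at 37 C, then compound versus DMSO vehicle for 16 hr in ARE-luc HepG2 cells (1% dialyzed FBS); luminescence recorded 30 min after ONE-Glo addition at room temperature.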

[10] = qHTS assay for small molecule agonists of the antioxidant response element (ARE) signaling pathway measured by Nrf2-dependant transcriptional activity - cell viability counter screen (AID 720653; active means well fitted curve in the direction sought with a large enough effect in the repeat runs; an effect the other way counts as inactive or inconclusive); conditions: ARE-bla HepG2 viability, CellTiter-Glo ATP luminescence, 16 h; max response: hits give low values
Summary of the method: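 ARE-bla HepG2 cells treated with compounds for 16 h at 37C; this counter screen measures viability as intracellular ATP by CellTiter-Glo luminescence after 30 min at room temperature.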

| Compound | outcome [1] | outcome [2] | outcome [3] | outcome [4] | outcome [5] | outcome [6] | outcome [7] | Potency [8] | Potency [9] | max response [10] |
| --- | --- | --- | --- | --- | --- | --- | --- | --- | --- | --- |
| Oc1ccc2c3c1O[C@H]1c4[nH]c5c(c4C[C@@]4(O)[C@@H](C2)N(CC2CC2)CC[C@]314)C[C@@]1(O)[C@H]2Cc3ccc(O)c4c3[C@@]1(CCN2CC1CC1)[C@H]5O4 | inactive | inactive | inactive | inactive | inactive | inactive | – | – | – | – |
| O=C(N[C@H]1CN2CCC1CC2)c1ccc(Cl)cc1 | inactive | inactive | inactive | inactive | inactive | inactive | – | – | – | – |
| NC(CP(=O)(O)O)C(=O)O (stereo not given) | inactive | inactive | inactive | inactive | inactive | inactive | – | – | – | – |
| CC1=NN=C(c2ccc(N)cc2)c2cc3c(cc2C1)OCO3 | inactive | inactive | inactive | inactive | inactive | inactive | – | – | – | – |
| Cc1nc(-c2ccc(-c3ccc(C(=O)N4CCc5cc6c(cc54)C4(CCN(C)CC4)CO6)cc3)c(C)c2)no1 | – | – | – | – | – | – | inactive | – | – | – |
| O=C(O)[C@@H]1CCN1 | inactive | inactive | inactive | inactive | inactive | inactive | – | – | – | – |
| NC(=NCCC[C@H](N)C(=O)O)N[N+](=O)[O-] | inactive | inactive | inactive | inactive | inactive | inactive | – | – | – | – |
| NC(N)=NOCCC(N)C(=O)O (stereo not given) | inactive; inhibitor; fitted 2.3934 uM | inactive | inactive | inactive | inactive | inactive | – | – | – | – |
| CCCN(CCC)[C@@H]1CCc2ccc(O)cc2C1 | inactive | inactive | inactive | inactive | inactive | inactive | – | – | – | – |
| NC1CCc2cc(O)c(O)cc2C1 (stereo not given) | inactive | inactive | inactive | inactive | inactive | inactive | – | – | – | – |
| CC(Cc1ccc(O)cc1)NCC(O)c1cc(O)cc(O)c1 (stereo not given) | inactive | inactive | inactive | inactive | inactive | inactive | – | – | – | – |
| C=CCON=C(C[C@H]1O[C@@H]2O[C@]3(C)CC[C@@H]4[C@H](C)CC[C@@H]([C@H]1C)[C@@]24OO3)[C@H]1O[C@@H]2O[C@]3(C)CC[C@H]4[C@H](C)CC[C@@H]([C@@H]1C)[C@@]24OO3 | – | – | – | – | – | – | inactive | 6.88 µM (active) | – | – |
| C[N+]1(C)C2CC(OC(=O)[C@H](CO)c3ccccc3)CC1C1OC12 (stereo not given in full) | inactive | – | – | – | – | – | – | – | – | – |
| NC(=O)CN1CC(O)CC1=O (stereo not given) | inactive | inactive | inactive | inactive | inactive | inactive | – | – | – | – |
| Cc1nccc2c1[nH]c1ccccc12 | inactive | inactive | inactive | inactive | inactive | inactive | – | – | – | – |
| CS(=N)(=O)CC[C@H](N)C(=O)O (stereo not given in full) | inactive | inactive | inactive | inactive | inactive | inactive | – | – | – | – |
| CC[C@@]1(O)C(=O)OCc2c1cc1n(c2=O)Cc2cc3ccccc3nc2-1 | inactive | inactive | inactive | inactive | inactive | inactive | – | – | – | – |
| CN[C@@H]1C[C@@H](c2ccc(Cl)c(Cl)c2)c2ccccc21 | – | inactive | inactive | inactive | inactive | inactive | – | – | – | – |
| CC(=O)NCCc1c[nH]c2ccccc12 | inactive | inactive | inactive | inactive | inactive | inactive | – | – | – | – |
| C[C@@H](N)Cc1cnc[nH]1 | inactive | inactive | inactive | inactive | inactive | inactive | – | – | – | – |
| CC(C)NC(C)Cc1ccc(I)cc1 (stereo not given) | inactive; inhibitor; fitted 0.3013 uM | inactive | inactive | inactive | inactive | inactive | – | – | – | – |
| c1ccc2occc2c1 | – | – | – | – | – | – | – | – | inactive | – |
| NCc1cc(=O)[nH]o1 | – | inactive | inactive | inactive | inactive | inactive | – | – | – | – |

| Compound | outcome [1] | outcome [2] | outcome [3] | outcome [4] | outcome [5] | outcome [6] | outcome [7] | Potency [8] | Potency [9] | max response [10] |
| --- | --- | --- | --- | --- | --- | --- | --- | --- | --- | --- |
| C[C@]12CCC3C(CC[C@H]4C[C@H](O)CC[C@]34C)C1CC[C@@H]2C(=O)CO (stereo not given in full) | inactive; inhibitor; fitted 2.3934 uM | inactive | inactive | inactive | inactive | inactive | – | – | – | – |
| C/C=C(/C)C(=O)O[C@H]1C(C)=C2[C@H]([C@@H]1OC(=O)CCCCCCC)[C@@](C)(OC(C)=O)C[C@H](OC(=O)CCC)[C@@]1(O)[C@H]2OC(=O)[C@@]1(C)O | inactive | inactive | inactive | inactive | inactive | inactive | – | – | – | – |
| Nc1c(Cl)c(Cl)c(Cl)c(Cl)c1Cl | – | – | – | – | – | – | – | – | inactive | 1.83% |
| c1ccc2sc(C3(N4CCCCC4)CCCCC3)cc2c1 | – | inactive | inactive | inactive | inactive | inactive | – | – | – | – |
| CC(=O)[C@H]1CCC2C3CC[C@H]4C[C@H](O)CC[C@]4(C)C3CC[C@@]21C (stereo not given in full) | inactive | inactive | inactive | inactive | inactive | inactive | – | – | – | – |
| CC[C@@H](C(N)=O)N1CCCC1=O | inactive | inactive | inactive | inactive | inactive | inactive | – | – | – | – |
| CCCCc1ccc(C(=O)O)nc1 | inactive | inactive | inactive | inactive | inactive | inactive | – | – | – | – |
| Cc1c(C(=O)c2cccc3ccccc23)c2cccc3c2n1[C@H](CN1CCOCC1)CO3 | – | inactive | inactive | inactive | inactive | inactive | – | – | – | – |
| NCCc1c[nH]c2ccccc12 | – | inactive | inactive | inactive | inactive | inactive | – | – | – | – |
| NC(CCP(=O)(O)O)C(=O)O (stereo not given) | inactive | inactive | inactive | inactive | inactive | inactive | – | – | – | – |
| C[C@]12N[C@H](Cc3ccccc31)c1ccccc12 | inactive | – | – | – | inactive | inactive | – | – | – | – |
| c1ccc(C2(c3ccccc3)CC2C2=NCCN2)cc1 (stereo not given) | – | inactive | inactive | inactive | inactive | inactive | – | – | – | – |
| O=C(O)CC[N+](=O)[O-] | inactive | inactive | inactive | inactive | inactive | inactive | – | – | – | – |
| C[C@@H]1O[C@H](C[N+](C)(C)C)C[C@H]1O | – | inactive | inactive | inactive | inactive | inactive | – | – | – | – |
| CCCN1CCO[C@@H]2c3cc(O)ccc3OC[C@H]21 | inactive | inactive | inactive | inactive | inactive | inactive | – | – | – | – |
| O=C(O)Cc1cnc[nH]1 | – | inactive | inactive | inactive | inactive | inactive | – | – | – | – |
| S=C(NC1CCCCC1)N1CCC(c2cnc[nH]2)CC1 | inactive | inactive | inactive | inactive | inactive | inactive | – | – | – | – |
| c1ccc(CCCN2CCN(CCOC(c3ccccc3)c3ccccc3)CC2)cc1 | inactive | inactive | inactive | inactive | inactive | inactive | – | – | – | – |
| C#CCOC(=O)C1=CCCN(C)C1 | inactive | inactive | inactive | inactive | inactive | inactive | – | – | – | – |
| CCCN1CCC[C@H](c2cccc(O)c2)C1 | – | inactive | inactive | inactive | inactive | inactive | – | – | – | – |
| CNCCc1ccc(O)c(O)c1 | – | inactive | inactive | inactive | inactive | inactive | – | – | – | – |
| O=C(Cc1ccc(Cl)c(Cl)c1)N1CCCCC1CN1CCCC1 (stereo not given) | inactive | inactive | inactive | inactive | inactive | inactive | – | – | – | – |
| COc1cc(C(O)CN)ccc1O (stereo not given) | inactive | inactive | inactive | inactive | inactive | inactive | – | – | – | – |
